Bioassay records from PubChem.
This is a sample that favours compounds with a hit; in the whole collection about 3.3% have one here.
USP28 inh: human USP28 deubiquitinase inhibition; Q96RU2; purified USP28, Ub-rhodamine cleavage fluorescence, 30 min; inhibition, % at 25 µM; hit rate 3% among 47,000
OTUD3 inh: inhibitors of human OTUD3 deubiquitinase; Q5T2D3; purified OTUD3, Ub-rhodamine fluorescence, 2 h; inhibition, % at 25 µM; hit rate 0.7% among 47,000; AID 1645858
* hit, by the source's call; / = no result given. Rule as the data show it: active = inhibition above about 30%; inactive = the rest.

SMILES	USP28 inh	OTUD3 inh
Cc1ccc(NC(=O)CCc2nc(CSc3nc4ccccc4o3)no2)c(C)c1	5	8
Cc1ccc(-c2cc3c(=O)n(Cc4noc(CN5CCC(C)CC5)n4)ccn3n2)cc1	12	-9
Cc1nnc(-c2cccnc2N2CCN(C(=O)NC3CCCCC3)CC2)o1	1	5
COC(=O)c1ccc2c(=O)n(CCCCCC(=O)NCCc3ccccc3Cl)c(=O)[nH]c2c1	-15	-2
CCc1ccc(NC(=O)CSc2ccc(N3CCC(C(=O)NC4CC4)CC3)nn2)cc1	67*	38*
Cc1cc(N2CCN(S(=O)(=O)N3CCOCC3)CC2)nc(C)n1	-6	-2
O=C(c1cn(-c2ccccc2)nc1-c1cccc(Br)c1)N1CCCCC1	1	7
O=C(Cc1ccc(-n2c(=O)[nH]c3ccsc3c2=O)cc1)N1CCC(Cc2ccccc2)CC1	37*	18
CCOC(=O)c1cc(-c2ccc(N3CCOCC3)cc2)nc2c1c(=O)n(C)c(=O)n2C	-118	-79
O=C(NCC1CCCO1)c1cc(-c2ccncc2)n[nH]1 (configuration not stated)	-3	0
Cc1ccc(C)c(NC(=O)c2ccc(N3C(=O)C(C)CS3(=O)=O)cc2Cl)c1 (configuration not stated)	8	8
Cc1cc(Nc2ncc(C)s2)cc(C2CCCN2Cc2ccnn2C)n1 (configuration not stated)	-16	-18
Cc1ccccc1-c1noc(-c2cn(Cc3ccc(NC(=O)Cc4ccccc4)cc3)cn2)n1	37*	6
Cc1ccccc1Cc1nc(-c2ccc(=O)[nH]c2)no1	84*	8
Cc1cc(C(=O)Nc2nnc(CSc3ccccc3)o2)no1	0	1
Cc1ccc(Cl)cc1NC(=O)c1ccn(COc2ccccc2F)n1	35*	5
CC1=C(c2ccccc2)S(=O)(=O)N(CC(=O)Nc2ccc(Br)c(C)c2)C1=O	2	-5
CCC(=O)Nc1ccc2c(c1)nc(CN1CCCCCC1)n2C	-6	-9
Cc1ccc(NC(=O)c2ccn(COc3ccccc3Cl)n2)nc1	19	7
CCOC(=O)c1ccc(NC(=O)C[n+]2cc(-c3ccc(C)cc3)n3c2CCC3)cc1	20	9
Cc1ccc(NC(=O)COC(=O)C2(c3ccc(F)cc3)CCCC2)cc1C	-8	2
COc1cccc(Cn2cccc(-c3nc(C)no3)c2=O)c1	/	-1
CCOc1cc(/C=C/C23NC(=O)CCN2c2ccccc2C3(C)C)ccc1OCc1ccccc1 (configuration not stated)	-249	-180
OCCCNc1cc(-c2cccc(C(F)(F)F)c2)nc(-c2ccccn2)n1	-9	-6
Cc1ccc(NC(=O)c2ccc(N3C(=O)C(C)CS3(=O)=O)cc2Cl)cc1C (configuration not stated)	39*	0
SMILES	USP28 inh	OTUD3 inh
N#Cc1ccc(NC(=O)COc2ccc(-n3cnnn3)cc2)cc1	21	8
N#Cc1ccc(C(=O)N2CCC(n3c(=O)[nH]c4cncnc43)CC2)cc1	-1	-22
COc1ccc(-c2cc(C(=O)N3CCN(c4ccc(N5CCOCC5)nn4)CC3)[nH]n2)cc1	32*	16
COCC1OC(OC2OCC3OC4(OC(C)C(O)(C(C)=O)C5OCOC54)O[C@H]3[C@H]2OC(=O)C(C)C)[C@@H](OC)[C@@H](O)C1O[C@@H]1O[C@H](C)[C@H](OC)[C@H](OC2O[C@H](C)C3OC4(C[C@@H](O)C(O[C@H]5C[C@@H](O)C(OC(=O)c6c(C)c(Cl)c(O)c(Cl)c6OC)[C@@H](C)O5)[C@@H](C)O4)O[C@@]3(C)[C@@H]2O)C1O (some centres not stated)	-9	-8
CC1CCN(S(=O)(=O)c2ccc(C(=O)Nc3ccc(S(N)(=O)=O)cc3)cc2)CC1	21	0
O=C(Nc1cccc(S(=O)(=O)N2CCCC2)c1)c1ccc(OCC2CCCO2)cc1 (configuration not stated)	36*	0
Cc1cc(C)c2c(N)c(C(=O)Nc3ccccc3Br)sc2n1	/	-2
COc1cccc(NC(=O)CSc2cc(C)c3cc(S(=O)(=O)N(C)C)ccc3n2)c1	-12	-12
O=C(NCc1csc2ccccc12)c1ccc(Cl)cc1	11	-3
Cc1cc(O)c(C)c(O)c1C=O	3	4
O=C(Nc1ccc2nccnc2c1)c1cccc(C(F)(F)F)c1	32*	2
COc1cc(N)c(Cl)cc1C(=O)OCC(=O)N1CCCC1	5	11
Oc1cccc2c(-c3ccc(O)c4c(O)cccc34)ccc(O)c12	92*	76*
Cc1cccnc1C(=O)N1CCC[C@@]2(C[C@@H](Oc3cccc(F)c3)CO2)C1	-14	-11
O=C(CCCCn1c(=O)c2ccccc2n(CC(=O)Nc2ccc(F)c(Cl)c2)c1=O)NCc1ccco1	22	26
O=C(Nc1cnc(N2CCCCCC2)nc1)c1ccc(F)cc1	4	-7
CC(Sc1nc2ccccc2[nH]1)C(=O)Nc1ccc2c(c1)OCCO2 (configuration not stated)	28	-14
COc1cn(-c2ccc(F)cc2)nc1C(=O)Nc1ccc(Cl)cc1Cl	12	16
COc1ccc(NC(=O)Cn2c(=O)n(CCC(=O)NC3CCCC3)c(=O)c3ccccc32)cc1Cl	4	1
COc1ccnc(NCC(c2ccccc2)c2c[nH]c3ccccc23)n1 (configuration not stated)	1	-17
O=C(NCc1ccc(Cl)c(Cl)c1)c1cc(S(=O)(=O)N2CCC3(CC2)OCCO3)ccc1F	36*	6
COc1ccc(S(=O)(=O)n2c(SCC(=O)Nc3ccc(Oc4ccccc4)cc3)nc3ccccc32)cc1	45*	2
Cc1cccc(OCC(=O)Nc2ccc3c(c2)Sc2ncccc2C(=O)N3C)c1	4	-8
Cc1nc2sc(C(=O)Nc3ccccc3Br)c(N)c2c(C)c1C	33*	10
COc1cccc(C(C(=O)Nc2ccc(F)cc2)N(Cc2ccc(F)cc2)C(=O)c2cnccn2)c1 (configuration not stated)	8	9
SMILES	USP28 inh	OTUD3 inh
Cc1nn(C)c2c1[C@@H](c1ccc(F)cc1)[C@H](NC(=O)c1ccccc1)C(=O)N2	80*	13
O=C(Nc1ccc2c(c1)OCCO2)c1cc(CN2CCOCC2)on1	53*	0
CCOc1ccc2[nH]c3c(N4CC(C)CC(C)C4)ncnc3c2c1 (configuration not stated)	-9	-15
O=C(NCC1CCCO1)c1cc2c(cn1)[nH]c1ccccc12 (configuration not stated)	34*	-9
O=C(CSc1ccccc1)Nc1cccc2nsnc12	28	11
COc1ccc(-c2cc(C(=O)NC3CC3)nn2C2CCS(=O)(=O)C2)cc1 (configuration not stated)	0	4
Cc1nn2c(CNC(=O)c3cccnc3)c(-c3ccccc3)nc2s1	10	3
CC1Cc2ccccc2N1CC(=O)N1CCN(S(=O)(=O)c2ccccc2)CC1 (configuration not stated)	-8	-14
O=C(Nc1ccc(Cn2cnc(-c3nc(-c4ccccc4)no3)c2)cc1)c1ccccc1F	23	9
